Source: PubChem BioAssay
YB-1 expression: YB-1 expression inhibition; U2OS, qRT-PCR YB-1 vs CDIP delta delta Cp, 16 h; hits give high values; zero = DMSO, each unit about twofold; delta delta Cp (YB-1 minus CDIP) (no concentration beside the values); 0.37% of 30,000 active; AID 434959;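 active means delta delta Cp rounded down to an integer at or above 3, about 3 SD of DMSO wells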;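 further: higher means less YB-1 transcript or more CDIP transcript relative to DMSO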
U2OS ROS induce: inducers of reactive oxygen species in cancer cells. U2OS ROS induction, H2DCF-DA fluorescence. ROS induction (% of piperlongumine), % at 10 µM. 2% of 46,000 active; in the data active means ROS induction above about 79%, passing the limit was not always enough; inconclusive means no clear call, values can overlap the other calls
NOMO-1 viab: STK33 inhibitor candidate reducing NOMO-1 cell viability; NOMO-1 AML viability, CellTiter-Glo luminescence, 72 h; inhibition, % (no concentration beside the values); 7.5% of 37,000 active; in the data active means inhibition above about 80%; inconclusive means no clear call, values can overlap the other calls
MITF inh: inhibitors of MITF; TRPM1 promoter luciferase, luminescence, 24 h; 0.28% of 37,000 active; AID 2240; inhibition, % (no concentration beside the values); in the data active means inhibition above about 85%; inconclusive means no clear call, values can overlap the other calls; inactive means below about 68%;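 further: human melanocyte line stably carrying TRPM1 promoter luciferase reporter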
PD-1 reverse act: reversal of PD-1 mediated T-cell inhibition; activation, % (test concentration not listed); primary human CD4 T cells, PD-L1 beads, CellTiter-Glo 96 h; AID 2316; 29,000 tested, under 10 active; call rule not given here
Numbers stand for hits; n = inactive; u = inconclusive; x = no result given. Only a selection was taken, and hits are over-represented in it overall.

SMILES	YB-1 expression	U2OS ROS induce	NOMO-1 viab	MITF inh	PD-1 reverse act
COc1ccc(NC(=O)Nc2ccc3c(c2)C(=O)N([C@@H](C)CO)C[C@@H](C)[C@@H](CN(C)Cc2ccc(-c4ccccc4)cc2)O3)cc1	n	n	116	n	n
C[C@H](CO)N1C[C@H](C)[C@H](CN(C)Cc2ccc(C(=O)Nc3ccccc3N)cc2)Oc2ccc(N(C)C)cc2C1=O	n	n	111	n	n
C[C@@H]1CN([C@@H](C)CO)C(=O)c2cccc(NC(=O)Nc3ccc(F)cc3)c2O[C@@H]1CN(C)S(=O)(=O)c1ccc(Cl)cc1	n	n	82	n	n
O=C1c2ccccc2S(=O)(=O)N1CC(O)Cn1c2ccc(Cl)cc2c2cc(Cl)ccc21 (configuration not stated)	x	x	n	n	x
Cc1ccc(S(=O)(=O)c2ccc(C)cc2)cc1	n	n	n	n	n
CCOC(=O)c1ccc(NC(=O)c2ccco2)cc1	n	n	n	n	n
COC(=O)COc1cccc(NC(=O)c2ccc(Cl)c(Cl)c2)c1	x	n	108	n	n
C[C@@H]1CN([C@@H](C)CO)C(=O)Cc2cc(NS(=O)(=O)c3ccc(Cl)cc3)ccc2O[C@@H]1CN(C)Cc1ccc(-c2ccccc2)cc1	n	n	n	n	n
O=C(Cc1ccc(-n2c(=S)[nH]c3ccccc3c2=O)cc1)NCCc1ccccc1	x	n	x	x	x
CC(C(=O)Nc1cc(C(F)(F)F)ccc1Cl)n1cc([N+](=O)[O-])cn1 (configuration not stated)	x	n	n	n	n
C[C@H](CO)N1C[C@H](C)[C@H](CN(C)Cc2ccc(Cl)c(Cl)c2)Oc2c(NC(=O)c3nc4ccccc4s3)cccc2C1=O	n	n	104	n	n
COc1ccc(S(=O)(=O)N(C)C[C@@H]2Oc3ccc(NS(=O)(=O)c4ccc(F)cc4)cc3C(=O)N([C@H](C)CO)C[C@@H]2C)cc1	n	n	n	n	x
CC1=N/C(=C\c2sccc2C)C(=O)O1	n	94	u	n	n
C[C@H](CO)N1C[C@H](C)[C@H](CN(C)CC2CCCCC2)Oc2ccc(NC(=O)Nc3cccc4ccccc34)cc2CC1=O	n	n	99	n	x
Cc1ccc(S(=O)(=O)N(C)C[C@H]2Oc3c(NC(=O)Nc4ccc(F)cc4)cccc3C(=O)N([C@@H](C)CO)C[C@@H]2C)cc1	n	n	n	n	n
C[C@@H]1CN([C@@H](C)CO)C(=O)c2cc(NC(=O)NC3CCCCC3)ccc2O[C@@H]1CN(C)Cc1ccc(Oc2ccccc2)cc1	n	n	120	n	n
COc1cc(CN(C)Cc2cccc3ccccc23)c([N+](=O)[O-])cc1OC	x	133	n	n	n
CC1CN(S(=O)(=O)c2cccc(C(=O)O)c2)CC(C)O1 (configuration not stated)	n	n	n	n	n
C[C@H](CO)N1C[C@H](C)[C@H](CN(C)S(=O)(=O)c2ccc(F)cc2)Oc2ncc(C#CC(C)(C)O)cc2C1=O	n	n	x	x	x
C[C@H]1CN([C@@H](C)CO)C(=O)Cc2cc(NC(=O)Nc3ccc(F)cc3)ccc2O[C@@H]1CN(C)CC1CCCCC1	n	n	99	n	n
O=S(=O)(Nc1ccccc1Oc1ccccc1)c1ccc(-c2ccon2)s1	x	n	x	x	x
CCCn1c2ccc(C)cc2c2nnc(SCCN3CCOCC3)nc21	n	142	n	n	n
Cc1noc(C)c1S(=O)(=O)Nc1ccc2c(c1)C(=O)N([C@@H](C)CO)C[C@@H](C)[C@@H](CN(C)Cc1ccc(Cl)c(Cl)c1)O2	n	n	81.7	n	n
C[C@H]1CN([C@@H](C)CO)C(=O)c2cc(NC(=O)Cc3ccccc3)ccc2O[C@@H]1CN(C)Cc1ccc(Oc2ccccc2)cc1	n	190	93	n	x
CC(C)NC(=O)N(C)C[C@@H]1Oc2c(NC(=O)CCCCCC(=O)Nc3ccccc3N)cccc2C(=O)N([C@@H](C)CO)C[C@H]1C	n	n	n	n	n
SMILES	YB-1 expression	U2OS ROS induce	NOMO-1 viab	MITF inh	PD-1 reverse act
COC(=O)COc1cccc(NC(=O)c2cccc(C)c2)c1	x	n	121	n	n
C[C@H](CO)N1C[C@H](C)[C@H](CN(C)Cc2ccc(Oc3ccccc3)cc2)Oc2ccc(NC(=O)Cc3ccccc3)cc2C1=O	n	n	n	n	x
C[C@@H]1CN([C@H](C)CO)C(=O)Cc2cc(NC(=O)c3ccncc3)ccc2O[C@@H]1CN(C)CC1CC1	n	n	n	n	n
CCN(CC(=O)Nc1cccc(OC)c1)S(=O)(=O)c1ccc2ccccc2c1	x	n	n	n	n
COC(=O)COc1cccc(NC(=O)c2ccccc2-c2ccccc2C(=O)O)c1	x	n	n	n	n
C[C@H]1CN([C@@H](C)CO)C(=O)c2cccc(NC(=O)c3nc4ccccc4s3)c2O[C@H]1CN(C)Cc1ccc(Cl)c(Cl)c1	n	n	96	n	n
CCOC(=O)c1c(NC(=O)Cn2nc([N+](=O)[O-])c(Cl)c2C)sc2c1CCC2	x	n	n	n	n
COc1ccc(C)cc1NC(=O)CSc1nnc(-c2ccc(Cl)c(Cl)c2)n1C	x	n	n	n	n
COC(=O)c1ccc(CSc2n[nH]c(-c3ccccc3OC)n2)o1	x	x	114	n	x
CC(CC(N)=O)OC(=O)c1cc(Cl)cc(O)c1O (configuration not stated)	n	n	88.0	n	n
CC1CCc2c(sc3ncnc(NCCc4nc5ccccc5[nH]4)c23)C1 (configuration not stated)	x	x	97	n	x
C[C@H](CO)N1C[C@H](C)[C@@H](CN(C)CC2CCCCC2)Oc2ccc(NC(=O)Nc3cccc4ccccc34)cc2C1=O	n	n	n	n	n
Cc1oc2c(c1C(=O)NC1CCCC1)C(=O)c1ccccc1C2=O	n	102	140	n	n
COc1ccc(S(=O)(=O)Nc2ccc3c(c2)CC(=O)N([C@H](C)CO)C[C@@H](C)[C@@H](CN(C)Cc2ccc(Cl)c(Cl)c2)O3)cc1	n	n	114	n	n
CCCCc1c(-c2ccc(O)cc2)[nH]c2nccnc12	3.3	n	83	n	n
Cc1oc2c(c1C(=O)NCCc1ccccc1)C(=O)c1ccccc1C2=O	n	n	n	n	n
Oc1cc2c(c(Cl)c1O)CCNC[C@@H]2c1ccccc1	n	n	111.2	n	x
CCC(Sc1ccccn1)C(=O)Nc1ccc(Br)cc1 (configuration not stated)	x	n	n	n	n
C[C@H]1CN([C@@H](C)CO)C(=O)c2cc(NS(=O)(=O)c3ccc(Cl)cc3)ccc2O[C@H]1CN(C)Cc1ccc(C(=O)Nc2ccccc2N)cc1	n	n	110.9	n	n
Cc1ccc(S(=O)(=O)Nc2ccc3c(c2)C(=O)N([C@@H](C)CO)C[C@@H](C)[C@H](CN(C)Cc2ccc(Oc4ccccc4)cc2)O3)cc1	n	n	n	n	x
C[C@@H]1CN([C@@H](C)CO)C(=O)Cc2cc(NC(=O)Nc3ccc(F)cc3)ccc2O[C@@H]1CN(C)Cc1ccc(C(F)(F)F)cc1	n	n	113.2	n	n
CCOc1cccc2c(C)nc(Nc3nc4c(c(=O)[nH]3)CCCC4)nc12	x	x	121	n	x
C[C@H](CO)N1C[C@H](C)[C@@H](CN(C)S(=O)(=O)c2cccs2)Oc2ccc(NC(=O)Nc3ccc(C(F)(F)F)cc3)cc2C1=O	n	n	92	n	n
CC1(C)Cc2nc3sc4c(SCC(=O)NCc5ccco5)ncnc4c3cc2CO1	x	n	127	n	n
